Test results as given in article PMC4336329 (PLoS ONE, 2015).
Hit rate of the full screen: of about 310,000 compounds, about 14,000 (4.5%) showed an effect of 50% or more. The effect is printed as a negative number. The full list was thinned out, with strong results kept by preference.
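Also: peak tail current of the secondary pulse compared with the same well before compound.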

Each compound was assayed against human ether-à-go-go-related gene (hERG) potassium channel (human, UniProt Q12809) (assay: primary screen, population patch clamp on CHO cells stably expressing hERG; higher = less effect of the substance).
human ether-à-go-go-related gene (hERG) potassium channel, sequence (Q12809 whole entry, looked up): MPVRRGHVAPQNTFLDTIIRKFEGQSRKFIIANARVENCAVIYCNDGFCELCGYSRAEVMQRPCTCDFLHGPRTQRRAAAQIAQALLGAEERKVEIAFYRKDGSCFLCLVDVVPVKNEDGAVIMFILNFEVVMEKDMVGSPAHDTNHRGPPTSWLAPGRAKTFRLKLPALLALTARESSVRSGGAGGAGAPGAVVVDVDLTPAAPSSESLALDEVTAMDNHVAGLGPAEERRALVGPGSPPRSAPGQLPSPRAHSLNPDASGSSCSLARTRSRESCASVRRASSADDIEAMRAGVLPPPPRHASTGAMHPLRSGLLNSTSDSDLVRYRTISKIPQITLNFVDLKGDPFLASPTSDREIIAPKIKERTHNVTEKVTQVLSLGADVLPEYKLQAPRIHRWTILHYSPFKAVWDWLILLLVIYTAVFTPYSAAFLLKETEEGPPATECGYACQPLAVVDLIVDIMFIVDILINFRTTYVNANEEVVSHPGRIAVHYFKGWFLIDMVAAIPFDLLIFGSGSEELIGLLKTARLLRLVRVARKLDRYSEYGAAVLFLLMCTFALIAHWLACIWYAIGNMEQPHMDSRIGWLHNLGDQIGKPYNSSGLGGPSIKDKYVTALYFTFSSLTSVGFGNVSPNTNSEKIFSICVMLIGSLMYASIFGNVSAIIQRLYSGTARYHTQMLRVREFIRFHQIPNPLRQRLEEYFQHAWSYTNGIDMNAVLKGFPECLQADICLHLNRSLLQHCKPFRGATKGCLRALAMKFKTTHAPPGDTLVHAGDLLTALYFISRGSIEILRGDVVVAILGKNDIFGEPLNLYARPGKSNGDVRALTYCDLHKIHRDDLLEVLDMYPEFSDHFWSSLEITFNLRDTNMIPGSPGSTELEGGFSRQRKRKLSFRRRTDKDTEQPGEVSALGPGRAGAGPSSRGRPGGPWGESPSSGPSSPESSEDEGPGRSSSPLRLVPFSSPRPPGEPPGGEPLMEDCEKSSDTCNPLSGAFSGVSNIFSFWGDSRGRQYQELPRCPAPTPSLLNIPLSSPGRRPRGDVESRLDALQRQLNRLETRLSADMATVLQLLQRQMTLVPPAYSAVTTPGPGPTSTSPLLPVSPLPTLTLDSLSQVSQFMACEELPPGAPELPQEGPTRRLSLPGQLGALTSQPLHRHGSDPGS
`CCCCn1c(NCc2ccc(N(C)C)cc2)nc2ccccc21` was tested, and the “hERG current change (%, negative = inhibition) at 10uM” value was -43.7%.
In the case of `CC1(c2ccccc2Cl)NC(=O)N(CC(=O)N2CCN(S(=O)(=O)c3ccccc3)CC2)C1=O` (stereo not drawn), the “hERG current change (%, negative = inhibition) at 10uM” value was 7.55%.
With `CCOc1cccc2sc(N(CCN(C)C)C(=O)c3ccc4ccccc4c3)nc12.Cl` the “hERG current change (%, negative = inhibition) at 10uM” value was -51.5%.
In the case of `COCCSc1ccccc1C(=O)Nc1nccs1`, the “hERG current change (%, negative = inhibition) at 10uM” value was -2.77%.
In the case of `Cc1ccc(CN2C3CCCC2CC(NC(=O)Nc2cccc(F)c2)C3)cc1` (stereo not drawn), the “hERG current change (%, negative = inhibition) at 10uM” value was -85.7%.
For `COc1ccc(C(=O)/C=C/Nc2ccc(S(=O)(=O)Nc3cc(OC)nc(OC)n3)cc2)c(OC)c1`, the “hERG current change (%, negative = inhibition) at 10uM” value was 19.4%.
In the case of `CC1(C)NC(=O)N(CCOc2ccc([N+](=O)[O-])cc2)C1=O`, the “hERG current change (%, negative = inhibition) at 10uM” value was -37.6%.
For `Cc1ccc2c(c1)N(CC(=O)N1CCCC1)C(=O)C(C)O2` (stereo not drawn), the “hERG current change (%, negative = inhibition) at 10uM” value was 19.4%.
For `Cc1ccc(-c2nc(N)sc2CC(=O)OCC(=O)N2C(C)CCCC2C)cc1` (stereo not drawn), the “hERG current change (%, negative = inhibition) at 10uM” value was -7.22%.
In the case of `COc1ccc(S(=O)(=O)N2CCC(C(=O)N[C@@H](C)C(=O)NC3CCCC3)CC2)cc1`, the “hERG current change (%, negative = inhibition) at 10uM” value was 13.4%.
In the case of `COc1cc(OC)c(C(=O)NC2CCCCCC2)cc1OC`, the “hERG current change (%, negative = inhibition) at 10uM” value was -3.27%.
For `CC(C)Oc1ccc(S(=O)(=O)N2CCOCC2)cc1NC(=O)CC1OC(=O)c2ccccc21` (stereo not drawn), the “hERG current change (%, negative = inhibition) at 10uM” value was -25%.
`OCCC1CN(Cc2cnc(-c3ccc(Cl)cc3)nc2)CCN1C1CCCC1` (stereo not drawn) was tested, and the “hERG current change (%, negative = inhibition) at 10uM” value was -73.5%.
With `COCCCN1CN(Cc2ccccc2)CNC1=S` the “hERG current change (%, negative = inhibition) at 10uM” value was 5.46%.
For `COc1ccc(C2c3ccc4ccccc4c3Oc3ncn(CCCO)c(=N)c32)cc1OC` (stereo not drawn), the “hERG current change (%, negative = inhibition) at 10uM” value was -62.3%.
For `CCC1C(=O)N=C(SCC(=O)Nc2ccc(C)cc2)N(c2ccccc2)C1=O` (stereo not drawn), the “hERG current change (%, negative = inhibition) at 10uM” value was 19.4%.
With `CCOC(=O)N1CCN(Cc2nc3cc(NC(=O)c4ccco4)ccc3n2CC)CC1` the “hERG current change (%, negative = inhibition) at 10uM” value was -58%.
With `CC[C@@]12C(=O)N(c3ccccc3)C(=O)N1[C@H](c1ccc(Br)cc1)[C@@H]1C(=O)N(C(C)(C)C)C(=O)[C@@H]12` the “hERG current change (%, negative = inhibition) at 10uM” value was 4.22%.
In the case of `Cc1ccc(C)c(NC(=S)NNc2ccc(F)cc2F)c1`, the “hERG current change (%, negative = inhibition) at 10uM” value was 5.57%.
In the case of `CCN(CC)S(=O)(=O)c1cc(C)ccc1SC`, the “hERG current change (%, negative = inhibition) at 10uM” value was 12.1%.
In the case of `C=CCn1c(SCc2cccc(C#N)c2)nnc1-c1ccccc1O`, the “hERG current change (%, negative = inhibition) at 10uM” value was -30.4%.
For `CCOC(=O)/C(=C/c1c(C)n(C)c2ccc([N+](=O)[O-])cc12)C(C)=O`, the “hERG current change (%, negative = inhibition) at 10uM” value was -19.6%.
In the case of `O=C(NC1CCS(=O)(=O)C1)c1ccc(S(=O)(=O)N2CCCC2)cc1` (stereo not drawn), the “hERG current change (%, negative = inhibition) at 10uM” value was 9.83%.
`COc1ccc(C(CNC(=O)C2CC2)N(C)C)cc1` (stereo not drawn) was tested, and the “hERG current change (%, negative = inhibition) at 10uM” value was 1.52%.
